Screening data as filed in PubChem BioAssay.
HCMV antiviral: qHTS Assay for inhibitors of the human cytomegalovirus (HCMV). AID 1259415, 2018. activity change, negative = inhibition, % at 57.5 µM. 410,000 compounds, 4.5% hits. HFF cells, HCMV-luciferase reporter, 72 h; active compounds read low; in the data active means activity change below about -60%; inconclusive means no clear call, values can overlap the other calls; inactive means above about -39%
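Screen run at 2 compound doses on HFFs infected with reporter HCMV, MOI 1 PFU/cell. Luciferase activity from cell lysates at 72 h post infection gave inhibition relative to buffer-only and Salinomycin wells.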
Pf growth 96h: Primary qHTS for delayed death inhibitors of the malarial parasite plastid, 96 hour incubation. P. falciparum luciferase reporter growth, 96 h. Potency, µM (series often up to 28.7 µM), for the others: at the highest dose activity change, negative = inhibition, most hits filed as inhibitors. 320,000 compounds, 6.9% hits. AID 504834, 2011; further: potency means the concentration at half of the fitted maximal effect
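Luminescence readout: decreased luciferase signal marks inhibited growth of reporter-expressing P. falciparum in infected red cells (2% hematocrit, 0.05% parasitemia final), exposed to compound two generations (96 h, 37 C, 5% CO2).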
Sm TGR inh: qHTS Assay for the Inhibitors of Schistosoma Mansoni Peroxiredoxins | Schistosoma mansoni thioredoxin glutathione reductase (TGR), Q962Y6 | purified TGR, DTNB reduction, TNB absorbance 405 nm | Potency, µM (doses to about 114 µM), for the others: at the top dose activity change, negative = inhibition, most hits filed as inhibitors | 360,000 compounds, 3% hits | AID 485364, 2010; further: potency means the concentration at half of the fitted maximal effect; nearly all actives have a fitted effect of over 60% in size
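Kinetic colorimetric format: TGR-catalysed, NADPH-driven DTNB reduction monitored via TNB absorbance. Enzyme dispensed at 20 nM; compound exposure 15 min at room temperature before reaction start.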
Pf growth 48h: Primary qHTS for delayed death inhibitors of the malarial parasite plastid, 48 hour incubation. P. falciparum luciferase growth in erythrocytes, 48 h. Potency, µM (titrated, usually from 28.7 µM), for the others: top-dose activity change, negative = inhibition, hits mostly inhibitors. 310,000 compounds, 5.9% hits. AID 504832, 2011; further: potency means the concentration at half of the fitted maximal effect
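Luciferase-expressing P. falciparum in infected erythrocytes (2% hematocrit, 0.1% parasitemia final) in RPMI 1640/0.5% Albumax were exposed to compound for 48 hours at 37 C, 5% CO2; growth read as luminescence.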
FBPA Giardia inh: qHTS Assay for Inhibitors of Fructose-1,6-bisphosphate Aldolase from Giardia Lamblia | A8B2U2 | purified Giardia FBPA | Potency, µM (series often up to 59.6 µM), for inactives: at the highest dose activity, negative = inhibition, usual class: inhibitors | 290,000 compounds, 0.71% hits; further: potency means the concentration at half of the fitted maximal effect; nearly all actives have a fitted effect of over 55% in size
Target sequence (A8B2U2 whole entry, looked up): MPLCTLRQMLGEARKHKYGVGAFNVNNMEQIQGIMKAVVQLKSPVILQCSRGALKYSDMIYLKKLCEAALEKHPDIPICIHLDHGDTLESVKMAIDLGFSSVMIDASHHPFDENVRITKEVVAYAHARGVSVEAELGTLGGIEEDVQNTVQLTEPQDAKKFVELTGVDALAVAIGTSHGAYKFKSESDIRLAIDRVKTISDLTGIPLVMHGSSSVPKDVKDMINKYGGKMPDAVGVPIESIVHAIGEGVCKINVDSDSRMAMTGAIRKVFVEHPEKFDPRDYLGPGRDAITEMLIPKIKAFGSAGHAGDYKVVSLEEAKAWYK
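Giardia FBPA (40 nM reagent) was preincubated 10 min at RT with compound (up to 57.5 uM final), then substrate plus GAPDH/TPI/NAD/arsenate coupling system with diaphorase/resazurin was added; resorufin fluorescence (525/598 nm) was read after 20 min.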
Starred values were filed as active, the others as inactive; [ ] = dose if it differs, or a comment. Sampled rows, rich in hits. Any-hit rate of the full collection: about 14%. Unless noted, the call rests on the fitted dose curve; in most records, active means well fitted curve in the direction sought with a large enough effect; inconclusive means small, poorly fitted or top-dose-only effect, or another doubt; inactive means no such curve, though single readings can be large; an effect the other way counts as inactive or inconclusive. On the % scale 0 is the no-effect control and ±100 the full control effect.

CCCCCCCCN1C(=O)[C@H](CC(=O)NCc2cccc(C(F)(F)F)c2)C[C@@]2(C(=O)OCC)CCCC=C12 was read as HCMV antiviral -33.
CCNc1nc(OC)nc(N2CCC(Cc3ccccc3)CC2)n1 was read as HCMV antiviral 15, Pf growth 96h 13µM*, Sm TGR inh 1%, Pf growth 48h -14% and FBPA Giardia inh 7%.
FC(F)(F)c1ccccc1-c1ccc2ncnc(NC3CC3)c2c1 was read as FBPA Giardia inh -6%.
CC(C)(CC(=O)OCC(=O)Nc1ccccc1F)CC1=NS(=O)(=O)c2ccccc2N1 was read as HCMV antiviral inconclusive, Pf growth 96h 12µM*, Sm TGR inh -12% and Pf growth 48h inconclusive.
For CC1(C(=O)NCc2cccc(C(F)(F)F)c2)CCN1Cc1ccc2ccccc2c1 (centres undefined) the results were HCMV antiviral -72*.
For CCC(C)NC(=O)CSCc1nc(-c2ccc(C)cc2)oc1C (centres undefined) the results were HCMV antiviral -24 and Sm TGR inh -22%.
`COc1nc(NCc2ccco2)nc(N2CCC(C)CC2)n1` gave HCMV antiviral -27, Pf growth 96h -14%, Sm TGR inh -14%, Pf growth 48h inconclusive and FBPA Giardia inh 3%.
Screening CN(C)CC/C=C1/c2ccccc2COc2ccc(CC(=O)O)cc21 returned HCMV antiviral 66.
CCOC(=O)N/N=C1/C[C@@H](O)[C@@H](O)[C@@H]2[C@@H]3C(=O)N(C4CCCCC4)C(=O)[C@H]3CC[C@@H]12 was read as FBPA Giardia inh 2%[12.9 µM].
Screening Cc1ccc(CN2C(=O)S/C(=C\c3ccccc3OCC(=O)O)C2=O)cc1 returned HCMV antiviral -23, Pf growth 96h 5.2µM*, Sm TGR inh 8%, Pf growth 48h 5% and FBPA Giardia inh 16%.
`C=C(C)c1cccc(C(C)(C)NC(=O)N2CCC(C)CC2)c1` gave HCMV antiviral inconclusive, Pf growth 96h -8%, Sm TGR inh 0% and FBPA Giardia inh 3%.
`CCOC(=O)C(=CNNc1cccc(Cl)c1)C(=O)OCC` gave HCMV antiviral 24, Pf growth 96h inconclusive, Sm TGR inh 8.9µM*, Pf growth 48h inconclusive and FBPA Giardia inh -13%.
`Cc1ccc(C)c(N2N=C(C(=O)N(CC(C)C)c3c(N)n(Cc4ccccc4)c(=O)[nH]c3=O)CCC2=O)c1` gave HCMV antiviral 17, Pf growth 96h 7.4µM*, Sm TGR inh 3%, Pf growth 48h 13µM* and FBPA Giardia inh -7%.
Cc1ccc(C2=NS(=O)(=O)N(C)C(C(=O)NC3CCCCC3)=C2)cc1 was read as HCMV antiviral -8, Pf growth 96h 1%, Sm TGR inh 8%, Pf growth 48h 32% and FBPA Giardia inh -12%.
Screening CCOC(=O)C1(Cc2ccc(OC)cc2)CCN(C(=O)c2sc(C)nc2C)CC1 returned HCMV antiviral inconclusive, Pf growth 96h 9%, Sm TGR inh -14%, Pf growth 48h -9% and FBPA Giardia inh 4%.
Screening O=C(Nc1ccc(Cl)c(Cl)c1)Nc1ccc([N+](=O)[O-])cn1 returned HCMV antiviral -9, Pf growth 96h inconclusive, Sm TGR inh -6%, Pf growth 48h 9.3µM* and FBPA Giardia inh -3%.
For Nc1ccc(O)c2c1C(=O)c1ccccc1C2=O the results were HCMV antiviral -34, Pf growth 96h 127%, Sm TGR inh -6%, Pf growth 48h 101% and FBPA Giardia inh inconclusive.
N#Cc1ccccc1S(=O)(=O)N1CCN(C(=O)CCNS(=O)(=O)c2ccc(Cl)cc2)CC1 was read as HCMV antiviral 1.
Oc1c(Br)c(Br)c(Br)c(Br)c1Br was read as Pf growth 96h 29%, Sm TGR inh 3.5µM* and Pf growth 48h 4%.
Cc1ccc(NC(=O)C2CC(=O)Nc3ncnn32)c(C)c1 (centres undefined) was read as HCMV antiviral 1, Pf growth 96h 5%, Sm TGR inh 56µM*, Pf growth 48h -1% and FBPA Giardia inh -1%.
Screening O=C(NCC(c1ccc(F)cc1)N1CCOCC1)c1ccc([N+](=O)[O-])o1 (centres undefined) returned HCMV antiviral -87*.
For c1ccc(N(c2ccccc2)c2nc(N3CCCC3)nc(-n3ccnc3)n2)cc1 the results were HCMV antiviral -66*, Pf growth 96h inconclusive, Sm TGR inh -21%, Pf growth 48h 5.9µM* and FBPA Giardia inh 8%.
Screening Cc1ccc(N=c2c([N+](=O)[O-])nn(-c3ccc(Cl)cc3)n2O)cc1C returned HCMV antiviral 15, Pf growth 96h 0.83µM*, Sm TGR inh -19%, Pf growth 48h 12µM* and FBPA Giardia inh -14%.
For O=C(Nc1ccc(F)cc1)C(c1ccnc2ccccc12)N1CCN(C(=O)c2ccco2)CC1 (centres undefined) the results were HCMV antiviral 6.
CN(C)CCC=C1c2ccccc2CCc2ccccc21 was read as HCMV antiviral inconclusive, Pf growth 96h inconclusive, Sm TGR inh 7.1µM*, Pf growth 48h 15µM* and FBPA Giardia inh inconclusive.
COC(=O)c1ccccc1NC(=O)c1ccc2c(Cl)c3c(nc2c1)CCCC3 was read as HCMV antiviral 2 and Sm TGR inh -1%.
Cc1ccc(C(=O)CSc2nnc(-c3ccco3)n2Cc2ccccc2)cc1 was read as HCMV antiviral 85, Pf growth 96h 7.4µM*, Sm TGR inh -13%, Pf growth 48h 29% and FBPA Giardia inh -8%.
Screening CN(c1ccccc1)c1nc(N)c([N+](=O)[O-])c(N2CCCC2)n1 returned HCMV antiviral 29, Pf growth 96h 69%, Sm TGR inh 5%, Pf growth 48h 36% and FBPA Giardia inh 4%.
For CC(C)NC(=O)Nc1ccc2c(c1)C(=O)N([C@@H](C)CO)C[C@H](C)[C@H](CN(C)S(=O)(=O)c1ccccc1)OCCCC[C@H](C)O2 the results were HCMV antiviral -10.
CNC(=O)Oc1cccc(-c2cn3cc(Cl)ccc3n2)c1 was read as HCMV antiviral inconclusive, Pf growth 96h 67%, Sm TGR inh 2%, Pf growth 48h 53% and FBPA Giardia inh -16%.
`Nc1ccc(Br)c2c1C(=O)c1ccccc1C2=O` gave Pf growth 96h 52%, Sm TGR inh 13µM*, Pf growth 48h inconclusive and FBPA Giardia inh -15%.
